From the supplement of paper PMC9433436
± gives the standard deviation of the averaged measurements. Whole data set: some 4,100 sequences, median “relative kcat/Km (krel) vs genomic leader AAAGAU” near 1.7, cut for the highest 2% near 6.5. Only a selection was taken, and the highest values are over-represented in it overall.

Biological target: T1, E. coli RNase P holoenzyme (M1 P RNA + rnpA protein) (UniProt P0A7Y8)
T1 sequence: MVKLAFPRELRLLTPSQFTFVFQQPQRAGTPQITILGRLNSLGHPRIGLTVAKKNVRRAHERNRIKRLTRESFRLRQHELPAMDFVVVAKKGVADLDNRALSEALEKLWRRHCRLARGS
Assay: relative kcat/Km (krel) vs genomic leader AAAGAU (relative (reference leader = 1)); higher = faster RNase P cleavage
Procedure: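 HTS-Kin: a pool of ptRNA-Met (21C construct) with all 4096 combinations of 5' leader nucleotides N(-6) to N(-1) was processed in vitro by E. coli RNase P (P RNA + rnpA/C5 protein) under multiple-turnover conditions at 37 C, pH 8, 17.5 mM MgCl2. Residual substrate was Illumina-sequenced at several fractions reacted, and relative kcat/Km (krel) was computed by internal competition kinetics, calibrated to the genomic leader (AAAGAU = 1). The listed hexamer is the varied N(-6)..N(-1) leader (DNA letters), and it sits between a fixed 5' stem-loop flank (GCAUGCACGAAAGUGCGUGCUAUGAA) and the mature tRNA-Met starting GGCUACGUAGCUCAGUUGG. Two technical replicates are averaged.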

[1] = fraction of substrate reacted: ~26-29% (28.66% repeat 1, 26.4% repeat 2)
[2] = fraction of substrate reacted: ~9-10% (9.79% repeat 1, 9.1% repeat 2)
[3] = fraction of substrate reacted: ~13-16% (15.68% repeat 1, 13.17% repeat 2)

Sequence	relative kcat/Km [1]	relative kcat/Km [2]	relative kcat/Km [3]
TACACG	3.55 ± 0.64	2.67 ± 2.1	2.37 ± 0.74
AGTTAT	7 ± 3.2	2.78 ± 0.19	4.36 ± 0.82
ATCGGC	1.97 ± 1.5	–	–
CATCGT	1.54 ± 1.2	–	–
CCTTTA	2.25 ± 0.99	1.51 ± 0.63	1.47 ± 0.27
CACGCT	3.03 ± 0.94	1.83 ± 0.24	2.25 ± 0.6
AACCGA	4.66 ± 1.2	2.67 ± 0.52	3.23 ± 0.34
TACGAG	3.95 ± 1.1	–	1.58 ± 0.12
GGCACA	2.08 ± 0.64	1.43 ± 0.55	1.26 ± 0.95
ATCCGG	0.881 ± 0.16	–	0.394 ± 0.063
TAATCT	4.22 ± 1.6	1.87 ± 1.1	3.08 ± 0.23
GCCGCC	5.43 ± 2.6	2.33 ± 1.2	3.21 ± 1.2
GAGTTT	2.05 ± 0.46	1.6 ± 0.65	1.28 ± 0.17
GTATAT	7.89 ± 3.5	3.56 ± 1.5	4.99 ± 0.35
GGCACT	2.89 ± 1.2	1.99 ± 1.6	1.75 ± 0.28
TACCAA	6.07 ± 1.9	3.31 ± 1.5	4.01 ± 0.25
GGCATC	2.42 ± 0.71	1.73 ± 0.36	2.09 ± 0.48
CAAAGC	1.94 ± 1.2	1.07 ± 0.26	1.12 ± 1.1
ACCTAT	6.39 ± 2.5	3.74 ± 1.7	4.66 ± 0.24
TTCTCG	4.91 ± 1.5	2.16 ± 1.3	2.86 ± 0.45
GTGCCC	1.13 ± 0.088	1.01 ± 0.23	0.583 ± 0.44
TTGCGA	1.91 ± 0.14	1.1 ± 0.36	1.53 ± 0.44
CACTGT	1.51 ± 1.1	1.07 ± 0.037	0.947 ± 0.35
GCTTAT	4.62 ± 1.7	2.2 ± 0.24	3.15 ± 0.31
TCCAGA	7.93 ± 2.3	3.25 ± 0.89	4.62 ± 0.77

Sequence	relative kcat/Km [1]	relative kcat/Km [2]	relative kcat/Km [3]
ATCAGA	7.03 ± 1.9	3.76 ± 2	4.59 ± 0.2
ACCGGT	1.78 ± 1.1	–	–
ATAGTC	1.68 ± 0.75	1.61 ± 0.89	1.42 ± 1
ATCCGC	6.74 ± 2.5	3.93 ± 0.99	4.36 ± 1.7
GTGCAA	1.32 ± 0.22	1.89 ± 1.4	1.25 ± 0.53
AGACGT	1.98 ± 1.9	–	–
ATGAAG	1.85 ± 0.42	0.588 ± 0.19	0.919 ± 0.16
GACACC	5.28 ± 1.8	3.17 ± 1.9	3.35 ± 0.2
ATCCAA	6.3 ± 2.3	3.15 ± 0.43	4.2 ± 1.2
TGCGCA	2.46 ± 0.77	2 ± 0.91	1.69 ± 0.53
GTCAAA	8.75 ± 3.3	4.62 ± 1.6	5.99 ± 1.9
ATTCCA	1.93 ± 0.82	2.17 ± 0.89	2.11 ± 0.63
GACTAA	8.21 ± 3.3	4.15 ± 1.9	5.64 ± 1.3
TCATAC	7.38 ± 3	4.3 ± 0.51	5.72 ± 0.91
TAACTC	2.26 ± 0.86	1.62 ± 0.57	1.49 ± 0.16
CCCGCC	4.94 ± 1.9	2.78 ± 0.39	4.24 ± 2
CTCTCA	5.72 ± 1.9	3.31 ± 1.3	4.49 ± 0.63
AACTAC	6.38 ± 2.5	3.89 ± 1.7	4.66 ± 0.63
AGGCTC	0.722 ± 0.43	–	–
CTCCCC	4.73 ± 2.2	2.43 ± 0.053	3.34 ± 1
TCAGCC	3.15 ± 0.59	2.48 ± 0.96	2.37 ± 0.56
GTCCCT	5.58 ± 2.5	2.62 ± 0.56	3.61 ± 0.74
TTCCCT	6.18 ± 2.6	3.18 ± 0.59	4.37 ± 1.1
ATCCAT	7.14 ± 3.2	3.89 ± 0.97	4.72 ± 1.4
GTCGTC	4.02 ± 1.6	3.09 ± 1.7	2.79 ± 0.12

Sequence	relative kcat/Km [1]	relative kcat/Km [2]	relative kcat/Km [3]
TTATCT	5.02 ± 2.2	2.77 ± 0.45	3.58 ± 0.95
TACTTT	6.8 ± 3.1	3.77 ± 1.4	4.69 ± 0.54
GGATGC	2.74 ± 1	1.44 ± 0.27	1.71 ± 0.79
CCTAAA	3.14 ± 0.82	2.53 ± 1.5	2.31 ± 0.051
AACGCG	1.47 ± 0.078	1.32 ± 0.5	0.857 ± 0.52
TGCAAA	2.7 ± 1.3	0.962 ± 0.78	1.86 ± 0.54
ACGCTA	1.74 ± 0.51	1.05 ± 0.29	0.572 ± 0.17
GTCGTA	3.88 ± 0.79	2.55 ± 1.1	2.7 ± 0.23
CTTTAA	5.72 ± 2	3.07 ± 1.6	3.8 ± 0.23
GACGCT	3.11 ± 1.4	2.24 ± 0.19	2.17 ± 0.8
GTCAAT	7.14 ± 3.8	3.17 ± 0.8	4.56 ± 1.9
CCTACG	1.4 ± 0.03	–	–
AGAAAA	3.92 ± 1.1	3.05 ± 0.94	2.65 ± 0.37
TTCTAA	10.6 ± 4.1	5.69 ± 2.2	7.17 ± 1.2
CTACGT	1.13 ± 1.1	0.396 ± 0.012	0.978 ± 0.12
CTCCTT	6.06 ± 2.3	3.67 ± 1.4	4.28 ± 0.77
AGTATT	4.91 ± 2.2	2.4 ± 0.68	3.14 ± 0.3
ATCCGT	2.3 ± 2.1	–	–
CACCAT	7.01 ± 2.9	4.34 ± 1.2	4.72 ± 0.96
CTCTGC	7.34 ± 3	3.95 ± 0.21	5.74 ± 1.6
CTTCAT	6.67 ± 2.6	4.07 ± 1.5	4.78 ± 0.63
CATTAC	7.24 ± 2.8	4.77 ± 1.5	5.16 ± 0.98
ATGCAG	0.668 ± 0.4	–	0.709 ± 0.22
CAACCC	1.22 ± 0.096	1.41 ± 0.43	1.26 ± 0.56
ATCTTC	6.11 ± 2.2	3.23 ± 1.1	4.36 ± 0.71

Sequence	relative kcat/Km [1]	relative kcat/Km [2]	relative kcat/Km [3]
CACTTT	6.22 ± 2.4	3.33 ± 1.1	4.55 ± 0.76
TTGCGG	1.14 ± 0.22	0.933 ± 0.76	0.256 ± 0.11
AGCACC	3.05 ± 1.8	2.38 ± 0.45	2.12 ± 1.5
TTCGCG	3.87 ± 0.24	–	2.32 ± 0.79
CACCGC	5.89 ± 2.7	2.34 ± 0.56	3.87 ± 1.6
TTTCAG	3.23 ± 0.79	2.51 ± 2.3	1.83 ± 0.22
AGTCAT	6.79 ± 3.2	3.31 ± 1.6	5 ± 1.1
CAAGAT	1.49 ± 0.33	1.15 ± 0.24	0.704 ± 0.019
TACAGA	8.3 ± 3	4.52 ± 2	5.66 ± 0.35
TGCTAA	3.74 ± 1.1	2.19 ± 0.95	2.88 ± 0.23
TCCAGG	2.14 ± 0.84	–	–
TGCATT	2.68 ± 1.7	0.949 ± 0.79	1.93 ± 1.2
ATCTTT	6.67 ± 2.8	3.55 ± 1.4	4.27 ± 0.42
CACATC	5.53 ± 2.1	2.93 ± 1	3.64 ± 0.86
GTCAGG	2.57 ± 1.1	0.667 ± 0.23	1.03 ± 0.2
GGCCGA	3.95 ± 1.3	1.949 ± 0.015	2.42 ± 0.35
ATCATA	5.9 ± 2.2	3.61 ± 1.8	4.31 ± 0.3
CCCATA	4.43 ± 1.7	2.83 ± 1.3	3.03 ± 0.6
CTCCGA	8.07 ± 3.3	4.78 ± 2	5.35 ± 1.6
GGTTAT	2.83 ± 1.2	0.926 ± 0.33	1.69 ± 0.19
GTGAAC	2.83 ± 0.88	1.89 ± 0.25	2.27 ± 0.31
CTCTCC	6.17 ± 2.2	3.04 ± 0.91	4.91 ± 0.6
CTTAAC	3.93 ± 1.3	2.53 ± 1.3	2.52 ± 0.82
TTCGCT	4.56 ± 1.4	2.88 ± 1.4	3.06 ± 0.21
GTGTAA	2.94 ± 1.5	1.31 ± 0.75	2.41 ± 1.1
